The values below come from ChEMBL document CHEMBL1961873, “Compounds: GSK PKIS; Assays: Nanosyn kinase panel” (2012).

The target in assay [1] is Sphingosine kinase 1 (Homo sapiens) (UniProt Q9NYA1). To be noted: at 1 µM.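 Also: mean SPHK1 inhibition value reported from the GSK PKIS kinase panel screen.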
Assay [2] has as its target T1, Sphingosine kinase 2 (Homo sapiens) (UniProt Q9NRA0).
T1 sequence (whole entry): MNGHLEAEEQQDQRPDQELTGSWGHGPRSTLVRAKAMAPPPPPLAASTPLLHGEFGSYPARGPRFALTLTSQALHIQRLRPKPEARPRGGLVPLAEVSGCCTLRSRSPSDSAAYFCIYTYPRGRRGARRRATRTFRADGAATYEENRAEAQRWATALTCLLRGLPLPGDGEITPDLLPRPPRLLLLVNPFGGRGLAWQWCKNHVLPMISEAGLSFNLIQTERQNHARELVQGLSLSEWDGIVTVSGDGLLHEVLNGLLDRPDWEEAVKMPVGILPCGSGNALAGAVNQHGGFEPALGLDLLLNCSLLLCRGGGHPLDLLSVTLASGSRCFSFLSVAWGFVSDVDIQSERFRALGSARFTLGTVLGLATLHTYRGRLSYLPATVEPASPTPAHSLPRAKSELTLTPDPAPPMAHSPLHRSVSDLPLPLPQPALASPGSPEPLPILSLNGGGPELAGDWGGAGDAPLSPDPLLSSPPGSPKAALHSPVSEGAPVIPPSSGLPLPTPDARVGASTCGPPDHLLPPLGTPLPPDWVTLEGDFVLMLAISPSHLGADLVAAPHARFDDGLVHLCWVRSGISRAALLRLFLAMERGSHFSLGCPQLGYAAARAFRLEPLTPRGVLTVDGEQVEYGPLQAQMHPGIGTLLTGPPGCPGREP
Conditions: at 0.1 µM.

Assay [3] concerns the target T1, Sphingosine kinase 2 (Homo sapiens). Conditions: at 1 µM.
In assay [4] the target is Casein kinase II subunit alpha (Homo sapiens) (UniProt P68400). To be noted: at 0.1 µM.
Chain of Casein kinase II subunit alpha (Homo sapiens) (P68400 whole entry, looked up): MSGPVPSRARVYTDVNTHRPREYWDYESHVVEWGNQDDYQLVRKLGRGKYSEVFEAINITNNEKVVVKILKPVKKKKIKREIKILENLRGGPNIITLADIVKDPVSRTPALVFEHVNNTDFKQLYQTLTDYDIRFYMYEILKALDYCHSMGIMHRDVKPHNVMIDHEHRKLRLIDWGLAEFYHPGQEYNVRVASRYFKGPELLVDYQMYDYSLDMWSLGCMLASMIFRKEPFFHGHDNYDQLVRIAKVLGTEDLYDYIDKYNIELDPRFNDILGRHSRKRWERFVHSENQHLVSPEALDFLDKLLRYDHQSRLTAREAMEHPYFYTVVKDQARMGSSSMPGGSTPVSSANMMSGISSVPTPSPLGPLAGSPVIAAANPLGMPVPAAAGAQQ
For assay [5] the target is unchanged. Conditions: at 1 µM.
In assay [6] the target is T2, Inhibitor of nuclear factor kappa-B kinase subunit alpha (Homo sapiens) (UniProt O15111).
T2 sequence (whole entry): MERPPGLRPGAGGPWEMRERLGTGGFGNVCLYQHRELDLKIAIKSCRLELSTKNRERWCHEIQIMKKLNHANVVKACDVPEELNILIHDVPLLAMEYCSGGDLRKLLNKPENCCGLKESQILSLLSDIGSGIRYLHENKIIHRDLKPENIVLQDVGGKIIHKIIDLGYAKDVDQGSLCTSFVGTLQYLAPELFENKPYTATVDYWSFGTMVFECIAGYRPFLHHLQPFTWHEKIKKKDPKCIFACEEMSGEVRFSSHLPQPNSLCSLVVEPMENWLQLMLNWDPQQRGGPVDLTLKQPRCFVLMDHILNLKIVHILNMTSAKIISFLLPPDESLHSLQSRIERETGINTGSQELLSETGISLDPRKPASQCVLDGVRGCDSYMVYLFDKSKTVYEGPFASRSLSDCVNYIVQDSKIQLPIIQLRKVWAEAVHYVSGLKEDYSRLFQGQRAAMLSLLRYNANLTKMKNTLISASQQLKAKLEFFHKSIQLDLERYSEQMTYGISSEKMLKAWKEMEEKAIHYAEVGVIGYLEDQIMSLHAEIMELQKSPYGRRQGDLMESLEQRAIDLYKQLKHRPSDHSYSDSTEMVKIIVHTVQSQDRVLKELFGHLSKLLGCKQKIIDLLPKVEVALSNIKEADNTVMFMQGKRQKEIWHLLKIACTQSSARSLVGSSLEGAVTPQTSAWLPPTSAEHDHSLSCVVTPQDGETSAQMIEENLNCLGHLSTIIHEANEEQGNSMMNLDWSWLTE
To be noted: at 0.1 µM.

Assay [7] concerns the target T2, Inhibitor of nuclear factor kappa-B kinase subunit alpha (Homo sapiens). Conditions: at 1 µM.
In assay [8] the target is T3, Inhibitor of nuclear factor kappa-B kinase subunit beta (Homo sapiens) (UniProt O14920).
T3 sequence (whole entry): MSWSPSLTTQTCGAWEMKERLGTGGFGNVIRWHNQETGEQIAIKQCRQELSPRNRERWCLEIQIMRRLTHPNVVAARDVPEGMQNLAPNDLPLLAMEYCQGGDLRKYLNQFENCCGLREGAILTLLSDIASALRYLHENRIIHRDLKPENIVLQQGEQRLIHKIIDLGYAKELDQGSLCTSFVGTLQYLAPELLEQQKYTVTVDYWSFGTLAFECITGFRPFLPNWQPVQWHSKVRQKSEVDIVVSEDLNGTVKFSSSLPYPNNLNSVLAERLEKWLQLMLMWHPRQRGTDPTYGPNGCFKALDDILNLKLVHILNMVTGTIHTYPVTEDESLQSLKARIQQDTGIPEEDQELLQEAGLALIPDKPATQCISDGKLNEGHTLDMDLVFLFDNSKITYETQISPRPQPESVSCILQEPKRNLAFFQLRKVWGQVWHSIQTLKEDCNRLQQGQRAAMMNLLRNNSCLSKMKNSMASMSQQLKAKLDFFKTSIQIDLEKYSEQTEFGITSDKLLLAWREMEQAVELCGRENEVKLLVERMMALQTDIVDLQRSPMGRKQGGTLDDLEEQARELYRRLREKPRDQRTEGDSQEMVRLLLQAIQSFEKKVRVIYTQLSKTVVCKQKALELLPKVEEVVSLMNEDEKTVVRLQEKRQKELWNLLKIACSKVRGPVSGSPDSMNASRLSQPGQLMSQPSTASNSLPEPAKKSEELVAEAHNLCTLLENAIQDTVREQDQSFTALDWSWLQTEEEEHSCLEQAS
To be noted: at 0.1 µM.

Assay [9] has as its target T3, Inhibitor of nuclear factor kappa-B kinase subunit beta (Homo sapiens). Conditions: at 1 µM.
The target in assay [10] is T4, Inhibitor of nuclear factor kappa-B kinase subunit epsilon (Homo sapiens) (UniProt Q14164).
T4 sequence (whole entry): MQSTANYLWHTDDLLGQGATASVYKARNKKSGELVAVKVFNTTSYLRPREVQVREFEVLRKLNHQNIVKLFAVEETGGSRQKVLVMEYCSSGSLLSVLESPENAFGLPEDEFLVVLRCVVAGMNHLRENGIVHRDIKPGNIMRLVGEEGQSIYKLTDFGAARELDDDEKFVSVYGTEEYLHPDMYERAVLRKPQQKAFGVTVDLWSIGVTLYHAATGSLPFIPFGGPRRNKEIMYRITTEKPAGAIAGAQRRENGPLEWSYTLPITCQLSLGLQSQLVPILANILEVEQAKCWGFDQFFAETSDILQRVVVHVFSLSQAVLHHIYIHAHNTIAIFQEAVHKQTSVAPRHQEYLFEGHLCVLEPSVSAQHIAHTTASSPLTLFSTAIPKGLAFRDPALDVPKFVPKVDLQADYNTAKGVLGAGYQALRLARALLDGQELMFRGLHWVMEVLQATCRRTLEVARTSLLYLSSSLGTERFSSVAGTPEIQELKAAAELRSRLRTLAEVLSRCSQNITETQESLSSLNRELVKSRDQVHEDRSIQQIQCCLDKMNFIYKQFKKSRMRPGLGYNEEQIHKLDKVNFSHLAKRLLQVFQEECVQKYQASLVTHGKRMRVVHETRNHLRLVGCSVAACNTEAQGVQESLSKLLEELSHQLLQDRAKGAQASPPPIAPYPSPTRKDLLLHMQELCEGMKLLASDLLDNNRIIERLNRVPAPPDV
Conditions: at 0.1 µM.

Assay [11] concerns the target T4, Inhibitor of nuclear factor kappa-B kinase subunit epsilon (Homo sapiens). To be noted: at 1 µM.
The target in assay [12] is T5, Serine/threonine-protein kinase Nek1 (Homo sapiens) (UniProt Q96PY6).
T5 sequence (whole entry): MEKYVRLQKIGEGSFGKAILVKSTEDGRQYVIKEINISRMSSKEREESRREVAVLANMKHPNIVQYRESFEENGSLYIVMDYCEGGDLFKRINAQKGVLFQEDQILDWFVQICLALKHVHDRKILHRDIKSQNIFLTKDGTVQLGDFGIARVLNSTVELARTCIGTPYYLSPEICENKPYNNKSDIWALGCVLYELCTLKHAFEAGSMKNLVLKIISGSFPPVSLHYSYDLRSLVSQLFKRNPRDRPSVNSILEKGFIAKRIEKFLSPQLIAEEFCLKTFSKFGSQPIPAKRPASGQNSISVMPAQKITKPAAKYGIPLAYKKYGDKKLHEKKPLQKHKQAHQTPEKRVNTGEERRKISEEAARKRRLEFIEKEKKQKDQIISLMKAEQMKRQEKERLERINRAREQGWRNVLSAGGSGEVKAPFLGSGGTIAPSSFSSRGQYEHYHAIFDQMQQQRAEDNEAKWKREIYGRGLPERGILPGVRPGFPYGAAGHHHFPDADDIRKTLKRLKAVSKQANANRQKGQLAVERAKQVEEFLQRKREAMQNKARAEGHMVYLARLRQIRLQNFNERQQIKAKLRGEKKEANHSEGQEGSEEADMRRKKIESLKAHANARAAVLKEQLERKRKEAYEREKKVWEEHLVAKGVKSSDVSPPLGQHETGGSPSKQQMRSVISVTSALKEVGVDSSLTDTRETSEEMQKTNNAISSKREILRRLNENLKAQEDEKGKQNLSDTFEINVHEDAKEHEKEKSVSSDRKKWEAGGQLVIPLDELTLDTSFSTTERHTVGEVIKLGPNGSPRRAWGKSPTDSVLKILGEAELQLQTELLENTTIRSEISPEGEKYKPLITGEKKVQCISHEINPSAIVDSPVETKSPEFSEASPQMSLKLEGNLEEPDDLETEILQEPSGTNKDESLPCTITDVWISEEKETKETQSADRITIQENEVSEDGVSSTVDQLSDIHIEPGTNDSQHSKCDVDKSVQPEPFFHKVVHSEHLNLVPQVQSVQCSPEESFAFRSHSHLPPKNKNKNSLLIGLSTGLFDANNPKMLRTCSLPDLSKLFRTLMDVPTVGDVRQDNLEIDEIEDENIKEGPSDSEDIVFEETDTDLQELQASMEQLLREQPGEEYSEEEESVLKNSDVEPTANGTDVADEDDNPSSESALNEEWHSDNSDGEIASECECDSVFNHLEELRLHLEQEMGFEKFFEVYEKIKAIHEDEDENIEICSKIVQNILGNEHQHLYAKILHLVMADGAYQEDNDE
Conditions: at 0.1 µM.

Assay [13] deals with T5, Serine/threonine-protein kinase Nek1 (Homo sapiens). Conditions: at 1 µM.
Assay [14] concerns the target T6, Serine/threonine-protein kinase Nek2 (Homo sapiens) (UniProt P51955).
T6 sequence (whole entry): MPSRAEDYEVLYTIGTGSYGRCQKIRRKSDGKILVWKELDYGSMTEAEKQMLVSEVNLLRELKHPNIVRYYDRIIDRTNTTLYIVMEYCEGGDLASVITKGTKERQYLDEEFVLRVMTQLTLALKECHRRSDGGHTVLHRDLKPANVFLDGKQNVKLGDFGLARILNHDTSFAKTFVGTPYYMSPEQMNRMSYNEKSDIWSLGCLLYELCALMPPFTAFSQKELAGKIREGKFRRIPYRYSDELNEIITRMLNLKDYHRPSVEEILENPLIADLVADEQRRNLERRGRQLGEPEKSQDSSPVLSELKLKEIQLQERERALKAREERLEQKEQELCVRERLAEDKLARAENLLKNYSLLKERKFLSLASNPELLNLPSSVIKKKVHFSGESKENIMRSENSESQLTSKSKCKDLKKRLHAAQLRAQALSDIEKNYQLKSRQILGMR
Conditions: at 0.1 µM.

The target of assay [15] is T6, Serine/threonine-protein kinase Nek2 (Homo sapiens). To be noted: at 1 µM.
The target in assay [16] is Serine/threonine-protein kinase Nek6 (Homo sapiens) (UniProt Q9HC98). Conditions: at 0.1 µM.
Chain of Serine/threonine-protein kinase Nek6 (Homo sapiens) (Q9HC98 whole entry): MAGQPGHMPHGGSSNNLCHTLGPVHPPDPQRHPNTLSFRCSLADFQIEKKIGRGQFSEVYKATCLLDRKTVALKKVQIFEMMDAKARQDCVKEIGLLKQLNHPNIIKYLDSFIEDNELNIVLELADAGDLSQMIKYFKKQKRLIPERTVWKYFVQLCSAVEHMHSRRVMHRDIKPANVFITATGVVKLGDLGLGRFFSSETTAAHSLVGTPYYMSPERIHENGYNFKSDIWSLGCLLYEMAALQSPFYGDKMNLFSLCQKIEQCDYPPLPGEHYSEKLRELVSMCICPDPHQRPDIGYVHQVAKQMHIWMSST
Assay [17] has the same target. To be noted: at 1 µM.
The target of assay [18] is Serine/threonine-protein kinase Nek7 (Homo sapiens) (UniProt Q8TDX7). To be noted: at 0.1 µM.
Chain of Serine/threonine-protein kinase Nek7 (Homo sapiens) (Q8TDX7 whole entry, looked up): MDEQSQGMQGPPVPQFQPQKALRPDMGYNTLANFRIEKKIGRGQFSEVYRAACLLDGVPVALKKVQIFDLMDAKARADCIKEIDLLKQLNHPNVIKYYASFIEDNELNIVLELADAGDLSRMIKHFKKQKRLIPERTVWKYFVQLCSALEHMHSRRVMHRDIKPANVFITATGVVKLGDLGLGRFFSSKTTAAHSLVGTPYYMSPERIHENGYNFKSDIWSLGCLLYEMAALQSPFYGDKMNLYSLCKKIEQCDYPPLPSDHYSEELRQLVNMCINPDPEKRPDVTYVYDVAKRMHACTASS
Assay [19] has the same target. To be noted: at 1 µM.
The target in assay [20] is T7, Serine/threonine-protein kinase Nek9 (Homo sapiens) (UniProt Q8TD19).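 Also: reported value is the mean percent inhibition of NEK9.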
T7 sequence (whole entry): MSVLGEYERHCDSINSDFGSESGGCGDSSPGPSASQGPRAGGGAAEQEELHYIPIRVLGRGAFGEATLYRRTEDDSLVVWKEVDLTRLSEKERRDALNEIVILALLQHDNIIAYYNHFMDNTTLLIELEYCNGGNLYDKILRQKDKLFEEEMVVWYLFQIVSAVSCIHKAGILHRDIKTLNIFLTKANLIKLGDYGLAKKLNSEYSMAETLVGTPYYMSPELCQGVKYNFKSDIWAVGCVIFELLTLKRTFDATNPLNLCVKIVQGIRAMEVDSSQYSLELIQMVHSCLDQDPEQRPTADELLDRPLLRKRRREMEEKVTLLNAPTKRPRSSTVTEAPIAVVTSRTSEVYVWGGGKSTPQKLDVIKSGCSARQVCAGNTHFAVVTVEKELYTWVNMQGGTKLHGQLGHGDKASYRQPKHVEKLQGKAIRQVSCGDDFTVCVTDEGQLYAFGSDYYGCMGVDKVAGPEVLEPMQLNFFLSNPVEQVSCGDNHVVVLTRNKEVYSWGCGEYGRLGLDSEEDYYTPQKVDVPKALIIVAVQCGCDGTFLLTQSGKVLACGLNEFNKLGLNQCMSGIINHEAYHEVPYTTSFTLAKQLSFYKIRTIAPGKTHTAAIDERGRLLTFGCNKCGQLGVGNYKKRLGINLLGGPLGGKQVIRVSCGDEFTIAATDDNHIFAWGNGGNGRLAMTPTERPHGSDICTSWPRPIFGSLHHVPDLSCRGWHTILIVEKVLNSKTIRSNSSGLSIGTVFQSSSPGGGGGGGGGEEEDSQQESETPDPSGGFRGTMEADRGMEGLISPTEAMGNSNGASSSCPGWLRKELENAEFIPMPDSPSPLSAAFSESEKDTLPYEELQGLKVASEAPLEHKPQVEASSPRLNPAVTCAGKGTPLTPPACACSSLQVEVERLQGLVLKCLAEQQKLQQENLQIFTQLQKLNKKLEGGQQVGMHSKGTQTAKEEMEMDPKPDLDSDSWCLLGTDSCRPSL
Conditions: at 0.1 µM.

Chain of Sphingosine kinase 1 (Homo sapiens) (Q9NYA1 whole entry): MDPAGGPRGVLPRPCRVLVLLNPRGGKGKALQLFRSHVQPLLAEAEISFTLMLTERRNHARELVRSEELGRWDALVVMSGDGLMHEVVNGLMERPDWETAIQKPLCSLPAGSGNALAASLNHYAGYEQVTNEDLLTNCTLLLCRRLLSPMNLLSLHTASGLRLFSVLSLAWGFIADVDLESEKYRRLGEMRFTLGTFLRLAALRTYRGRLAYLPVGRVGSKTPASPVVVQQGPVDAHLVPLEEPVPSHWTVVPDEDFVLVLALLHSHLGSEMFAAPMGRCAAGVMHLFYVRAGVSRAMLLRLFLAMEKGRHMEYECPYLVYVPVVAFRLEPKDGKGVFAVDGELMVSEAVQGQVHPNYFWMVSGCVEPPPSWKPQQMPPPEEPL

Turning to `CCc1nn2ncccc2c1-c1ccnc(NC2CC2)n1`, the inhibition in [1] stood at 0.9%; in assay [2], 0%; in assay [3] it was 0.3%; in assay [4], 1.46%; in assay [5], 4.59%; in assay [6], 3.61%. Besides, the inhibition in assay [7] turned out to be 6.96%; in assay [8], 4.78%; in [9] it was 3.76%; in assay [10] it was 4.47%; in assay [11] it was 6.61%; in assay [12], 3.1%. The inhibition in assay [13] is 4.93%; in assay [14], 3.32%; in assay [15] it was 3.36%; in assay [16], 2.16%; in [17], 3.98%; in assay [18] it was 1.99%. Besides, the inhibition stood at 3.9% in assay [19] and 2.26% in assay [20].
